High-throughput results: PubChem, National Center for Advancing Translational Sciences (NCATS)
The list is not random: actives were taken first. Their share in the collection is about 19%.
TDP1 cell noCPT – qHTS for Inhibitors of human tyrosyl-DNA phosphodiesterase 1 (TDP1): qHTS in cells in absence of CPT; DT40 Tdp1-/- hTDP1 cells, no CPT, ATP luminescence, 48 h; Potency, µM (top dose mostly 46.2 µM), for inactives: at the top dose activity change, negative = growth inhibition, actives largely listed as inhibitors; hit rate 15% among 420,000; further: potency means the concentration at half of the fitted maximal effect; nearly all actives have a fitted effect of over 55% in size
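Cells were dispensed at 400 per well, compounds added by pin tool, plates incubated ≥48 hr at 37 °C, then CellTiter-Glo added for 30 min at room temperature before luminescence reading. Line: DT40 Tdp1-/- complemented with hTDP1; camptothecin omitted.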
Giardia killer – kills Giardia lamblia | activity change, % at 7.66 µM, hits read low | hit rate 0.15% among 340,000 | AID 540267 | Giardia lamblia trophozoite viability; in the data active means activity change below about -80%; inconclusive means between about -30% and that limit;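 further: parasites exposed to compound for two days anaerobically before the ATP read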
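ATP-content bioluminescence gauges trophozoite survival. Cells (100/well) receive compound and incubate anaerobically for 48 hrs at 37 deg C; detection reagent follows for 15-30 min at room temperature.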
IL1B secr inh – blocks inflammasome-driven IL-1 beta release | THP-1 LPS/ATP IL-1B secretion, AlphaLISA, 16 h; hits give low values | AID 743279 | hit rate 4.7% among 360,000 | activity change, % at 57.5 µM; in the data active means activity change below about -50%; inconclusive means mostly about -30% to -49%
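THP-1 cells pretreated 1 hr with compounds (up to 57.5 uM final), then stimulated with LPS (250 ng/mL final) plus ATP (1.25 mM final); secreted IL-1B measured by AlphaLISA after 16 hr, decreased signal indicating inhibition.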
TDP1 block – blocks human tyrosyl-DNA phosphodiesterase 1. Potency, µM (highest dose often 130 µM), for the others: at the highest dose activity change, negative = inhibition, actives largely listed as inhibitors. hit rate 0.28% among 350,000. Q9NUW8. recombinant TDP1, AlphaScreen DNA substrate cleavage; further: potency means the concentration at half of the fitted maximal effect; nearly all actives have a fitted effect of over 40% in size
Target sequence (Q9NUW8 whole entry, looked up): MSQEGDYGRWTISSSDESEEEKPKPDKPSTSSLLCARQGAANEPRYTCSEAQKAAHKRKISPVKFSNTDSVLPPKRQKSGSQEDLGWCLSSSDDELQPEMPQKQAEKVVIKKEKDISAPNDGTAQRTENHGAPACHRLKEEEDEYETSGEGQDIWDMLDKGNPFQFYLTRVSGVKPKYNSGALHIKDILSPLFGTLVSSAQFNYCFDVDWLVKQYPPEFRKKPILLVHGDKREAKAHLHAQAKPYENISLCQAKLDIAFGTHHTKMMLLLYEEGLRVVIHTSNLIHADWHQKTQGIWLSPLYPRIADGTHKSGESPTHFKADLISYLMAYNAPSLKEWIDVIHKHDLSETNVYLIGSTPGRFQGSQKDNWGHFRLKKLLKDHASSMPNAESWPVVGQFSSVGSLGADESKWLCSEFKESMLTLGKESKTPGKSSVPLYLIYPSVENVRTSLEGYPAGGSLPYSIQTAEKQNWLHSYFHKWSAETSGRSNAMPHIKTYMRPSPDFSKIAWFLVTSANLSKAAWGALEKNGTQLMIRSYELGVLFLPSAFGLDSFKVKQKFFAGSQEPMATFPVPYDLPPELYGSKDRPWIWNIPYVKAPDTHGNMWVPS
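Compounds were preincubated with Tdp1 (1 nM final) for 15 min at room temperature before substrate (15 nM final) started a 5 min reaction; beads (10 ug/ml final) were then added for 10 min before AlphaScreen detection.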
TDP1 cell CPT – growth inhibition of DT40 Tdp1-/-;hTDP1 cells with camptothecin (screen for TDP1 inhibitors). Potency, µM (doses to about 46.2 µM), for inactives: at the highest dose activity change, negative = growth inhibition, hits mostly inhibitors. chicken DT40 Tdp1-/-;hTDP1 cells + 20 nM CPT, ATP luminescence, 48 h. hit rate 12% among 420,000; further: potency means the concentration at half of the fitted maximal effect; nearly all actives have a fitted effect of over 55% in size
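Chicken DT40 Tdp1-/- cells stably complemented with human TDP1 were seeded at 400 cells/well in medium containing 20 nM camptothecin, exposed to pin-transferred compounds, and grown at 37 °C for at least 48 hr. Viability was read as ATP luminescence.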
ELG1 repair inh – inhibitors of ELG1-dependent DNA repair in HEK293T cells | HEK293T ELG1-luciferase reporter, luminescence, 16 h; DNA damage induced by 5-fluorouridine | Potency, µM (titrated, usually from 46.1 µM), inactives show at the top dose activity change, negative = inhibition, hits mostly inhibitors | hit rate 2.3% among 330,000 | AID 504467; further: potency means the concentration at half of the fitted maximal effect; nearly all actives have a fitted effect of over 55% in size
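HEK293T cells expressing luciferase-tagged ELG1 (2,000/well) received 5-Fluorouridine plus compound or DMSO for 16 hr at 37 °C. Luciferase was read by ONE-Glo luminescence after 30 min at room temperature.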
The depositor's hits bear a star; ? = inconclusive; nt = not tested or not shown; [ ] = dose if it differs, or a comment. Unless noted, the call rests on the fitted dose curve; in most records, active means well fitted curve in the direction sought with a large enough effect; inconclusive means small, poorly fitted or top-dose-only effect, or another doubt; inactive means no such curve, though single readings can be large; an effect the other way counts as inactive or inconclusive. On the % scale 0 is the no-effect control and ±100 the full control effect.

SMILES	TDP1 cell noCPT	Giardia killer	IL1B secr inh	TDP1 block	TDP1 cell CPT	ELG1 repair inh
COc1c(OC(C)=O)ccc(/C=C/c2ccc3cccc(OC)c3n2)c1[N+](=O)[O-]	18µM*	6	-85*	5%	26µM*	?
CCC(=O)Nc1nc(C)c(-c2csc(Nc3ccccn3)n2)s1	?	-5	-96*	5%	?	-27%
Cc1ccc2cc(C)c3nnc(SCC(=O)NCc4ccco4)n3c2c1	-7%	-1	-21	50µM*	3%	-9%
O=C1NC(c2ccccc2Cl)Nc2ccccc21 (stereo not given)	18µM*	-11	63	5%	?	-7%
O=C(COc1ccc(C(=O)O)cc1)Nc1cccc(C(F)(F)F)c1	-13%	-11	49	-6%	-21%	-2%
O=C(/C=C/c1ccco1)NC(=S)Nc1ccccc1N1CCCC1	21µM*	-1	35	2%	?	-7%
CC1CCCCC1NS(=O)(=O)c1ccc2c(c1)CC(=O)N2C (stereo not given)	?	-14	24	1%	6%	?
COc1ncnc2c1ncn2CCCN1CCN(c2ccccn2)CC1	-28%	nt	5	nt	-14%	nt
Cc1nc([N+](=O)[O-])c(Sc2nc3ccc([N+](=O)[O-])cc3[nH]2)n1Cc1ccccc1	8.2µM*	-1	-76*	-1%	9.2µM*	-33%
CCCOc1nc2c(c(=O)n(C)c(=O)n2C)n1C	-18%	12	2	0%	-11%	-7%
Cc1ccc2[nH]c(O)c(N=NC(N)=S)c2c1	-3%	-4	?	5%	?	24%
OC(c1ccc(F)c(F)c1)c1nc(-c2cnc3ccccc3c2)cs1 (stereo not given)	21µM*	nt	22	nt	?	nt
O=C(c1ccc(CS(=O)(=O)Cc2ccccc2)cc1)N1CCCCC1	-16%	20	39	1%	-25%	-6%
C=CCn1c2ccccc2c(=O)c2cc(C#CC3(O)CCCCC3)ccc21	18µM*	?	-57*	nt	16µM*	?
CCOc1ccccc1-c1ccc2nccn2c1	?	nt	36	nt	?	nt
COc1ccc(C(CNC(=O)CSc2ccccc2C)N(C)C)cc1 (stereo not given)	?	-13	-5	1%	7%	8%
Cc1ccc(CS(=O)(=O)c2ccc(C(=O)N3CCN(c4ccccn4)CC3)cc2[N+](=O)[O-])cc1	26µM*	4	?	2%	9.2µM*	15µM*
CNC(=O)C1CCN(S(=O)(=O)c2c(C)noc2/C=C/c2ccc(OC)cc2)CC1	-25%	-20	-20	nt	-7%	?
Clc1ccc2c(ccc[n+]2CCC2CCCCC2)c1	8.9µM*	nt	nt	nt	10µM*	nt
CSc1ccc(CN2CCN(C(=O)c3ccc([N+](=O)[O-])cc3)CC2)cc1	21µM*	6	-25	-5%	?	?
Cc1ccc(O)c(C(CC(=O)NC(C)C)c2ccccc2)c1 (stereo not given)	-3%	38	0	2%	-2%	5%
O=C(COc1ccccc1C(=O)O)Nc1nc2ccc([N+](=O)[O-])cc2s1	-23%	-23	-26	3%	?	-6%
Cc1ccc(Cl)cc1N1CCN(Cc2nnc(-c3ccc4c(c3)OCO4)o2)CC1	?	nt	nt	0%[12.3 µM]	?	nt
CN(Cc1ccc(OC(F)F)cc1)C(=O)c1ccc(S(=O)(=O)N(C)c2ccccc2)cc1	-14%	-4	-18	0%	?	?
Cc1nc(SCC(=O)N(CC(C)C)C2CCS(=O)(=O)C2)c2c(C)c(C)sc2n1 (stereo not given)	-9%	-26	4	0%	-10%	-9%
SMILES	TDP1 cell noCPT	Giardia killer	IL1B secr inh	TDP1 block	TDP1 cell CPT	ELG1 repair inh
COc1ccc(/C=C2\SC(=S)N(CCCC(=O)N3CCN(C)CC3)C2=O)cc1OC	-10%	-5	15	nt	-25%	nt
CC(=O)Nc1cc([N+](=O)[O-])cc(NC(C)=O)c1NC(C)=O	?	nt	nt	nt	7.1µM*	nt
Cc1ccc(C)c(C(=O)OCC(=O)Nc2cccc(S(=O)(=O)NC3=NCCCCC3)c2)c1	?	16	-69*	5%	?	?
Cc1ccccc1-c1nc(CN2CCC(C(=O)NCCC3=CCCCC3)CC2)c(C)o1	18µM*	-13	-61*	7%	18µM*	?
CCOc1ccc([C@@H]2CC=C(C(=O)O)CN2S(=O)(=O)c2ccc(C)cc2)cc1	-7%	?	37	0%	-10%	21%
CCCn1c2ccc(F)cc2c2nnc(NN)nc21	?	-1	7	5%	?	?
O=C(O)c1ccc(/C=C/c2nc3ccccc3c(=O)[nH]2)cc1	-1%	-19	52	nt	-7%	8%
COc1cc2c(cc1OC)CN(CC(=O)Nc1ccc(Cl)c(S(=O)(=O)N(C)C)c1)CC2	nt	nt	nt	-5%	nt	?
Cn1c(=O)c2nc(NCc3ccccc3)sc2n(C)c1=O	?	12	19	nt	?	nt
CCN(CC)CC(=O)Nc1ccc(Oc2ccc(NC(=O)CN(CC)CC)cc2)cc1	-15%	-12	-58*	8%	1%	0%
CCNC(=S)N(Cc1ccco1)Cc1cc2cc(OCC)ccc2[nH]c1=O	?	12	-17	0%	?	?
CC1CCc2c(sc(NC(=O)c3cc(-c4ccc(Br)cc4)on3)c2C(N)=O)C1 (stereo not given)	-13%	nt	nt	3%	-28%	nt
O=C1CCCCC1Sc1nnc(Cc2cccs2)n1CCc1ccccc1 (stereo not given)	23µM*	7	?	5%	?	-16%
O=c1c2cc3c(cc2[nH]c(=S)n1C1CCN(Cc2ccccc2)CC1)OCO3	?	-12	13	-2%	26µM*	-2%
COc1ccc(N(CC(=O)N2CCOCC2)S(C)(=O)=O)cc1Cl	1%	-14	-1	4%	0%	15%
CN(Cc1ccccc1)C(=O)C1CCC(CNS(=O)(=O)c2ccc3c(c2)CCCC(=O)N3)CC1 (stereo not given)	?	nt	nt	3%	?	nt
OC(CSc1ccccc1)CN1CCN(c2cccc(Cl)c2)CC1 (stereo not given)	21µM*	40	-17	nt	?	nt
CCCOc1ccc(F)cc1-c1cc(C(=O)NCc2cc(OC)cc(OC)c2)[nH]n1	?	nt	-21	nt	18µM*	nt
COc1cccc(Cn2c(=O)n(-c3cc(C)cc(C)c3)c(=O)c3oc4ccccc4c32)c1	16µM*	nt	nt	5%	?	nt
COc1ccc2nc(C(F)(F)Cl)c(C#N)c(N)c2c1	?	-12	-72*	-5%	?	15%
